SMILES strings stand for the structures. Inconclusive results are not listed. Calls of active or inactive are those of the source. How the source made its calls, unless noted: active means hit-call score of the fitted dose curve at least 0.9, where 1 is the maximum; inactive means score below 0.9.

Read-out in assay [1]: CD69, CD69 (gene 969)
Put plainly: BSK_LPS_CD69: BioMAP Diversity Plus: LPS Assay for CD69 Biomarker Activity (AID 2284303). The conditions noted are these: primary human HUVEC with PBMC. The method in brief:
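CD69 surface levels were read by ELISA after 24 h chemical treatment of an LPS-stimulated HUVEC plus PBMC co-culture; positive-direction fit against DMSO vehicle.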

A short description of assay [2]: IUF_NPC2c_oligodendrocyte_migration_120hr: Leibniz Research Institute for Environmental Medicine (IUF) 120-hour Neural Progenitor Cell Migration Assay for Oligodendrocyte Migration (NPC2c) (AID 2284297).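 Further: O4-positive oligodendrocyte migration distance divided by radial glia migration distance.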 The method in brief: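 Using fetal brain neural progenitor spheres differentiating in N2 medium at 37C, compounds were present for 120 h. Oligodendrocyte migration distance, normalized to radial glia migration, was measured from imaged O4 staining.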

Assay [3] is described as follows: IUF_NPC2a_radial_glia_migration_120hr: Leibniz Research Institute for Environmental Medicine (IUF) 120-hour Neural Progenitor Cell Migration Assay for Radial Glia Migration (NPC2a) (AID 2284298). The method in brief:
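Exposure of 0.3 mm primary hNPC spheres runs day 0 to 120 h with a half-volume medium change at day 3. Fixed cells get Hoechst staining; high-content analysis of nuclear positions yields radial glia migration distance per well, compared against DMSO controls.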

Assay [4] is described as follows: IUF_NPC2a_radial_glia_migration_72hr: Leibniz Research Institute for Environmental Medicine (IUF) 72-hour Neural Progenitor Cell Migration Assay for Radial Glia Migration (NPC2a) (AID 2284299). The method in brief: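 Spheres of human primary neural progenitors migrate on poly-D-lysine/laminin under compound exposure at 37C, 5% CO2. The 72 h radial glia migration distance comes from brightfield images, measured manually.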

Assay [5] in a line: IUF_NPC2b_neuronal_migration_120hr: Leibniz Research Institute for Environmental Medicine (IUF) 120-hour Neural Progenitor Cell Migration Assay for Neuron Migration (NPC2b) (AID 2284300). The procedure, abridged: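 Fetal human NPC spheres migrate on PDL/laminin during 120 h compound treatment; neuronal migration distance, glia-normalized, scored versus DMSO control.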
Assay [6] can be described thus: IUF_NPC3_neuronal_differentiation_120hr: Leibniz Research Institute for Environmental Medicine (IUF) 120-hour Neuronal Differentiation Assay (NPC3) (AID 2284301). The method in brief:
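Neuronal differentiation of primary human neural progenitors measured by high-content imaging: percent TUBB3+ of Hoechst+ nuclei within migrated area at 120 h, seven-point serial dilution plus solvent control, gain or loss relative to DMSO.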

Assay [7] is described as follows: IUF_NPC4_neurite_length_120hr: Leibniz Research Institute for Environmental Medicine (IUF) 120-hour Neuronal Morphology Assay for Neurite Length (NPC4) (AID 2284302). The method in brief: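 Neurons from differentiating human fetal neural progenitor spheres are scored for average neurite length after five days of compound exposure. Fitting uses DMSO as negative control.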

Assay [8] can be described thus: IUF_NPC5_oligodendrocyte_differentiation_120hr: Leibniz Research Institute for Environmental Medicine (IUF) 120-hour Oligodendrocyte Differentiation Assay (NPC5) (AID 2284304; active means hit-call score of the fitted dose curve at least 0.9, where 1 is the maximum;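 further: primary human fetal neural progenitor spheres plated to migrate and differentiate; share of O4-positive cells among Hoechst nuclei found by CNN image analysis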). The procedure, abridged: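 After plating on poly-D-lysine/laminin, fetal-derived hNPC spheres differentiated for 120 h at 37C in compound-containing N2 medium, refreshed by half on day 3. O4 immunostaining over Hoechst nuclei in the migration zone gave oligodendrocyte percentage relative to DMSO.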

Assay [9] is described as follows: IUF_NPC2-5_cytotoxicity_72hr: Cytotoxicity Assessment at 72 hours in the Leibniz Research Institute for Environmental Medicine (IUF) Neural Progenitor Cell Migration and Differentiation Assay for Cytotoxicity (NPC2-5) (AID 2284306; active means hit-call score of the fitted dose curve at least 0.9, where 1 is the maximum;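 further: LDH release into supernatant measured by resorufin fluorescence marking membrane damage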). The procedure, abridged:
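Primary human neural progenitor spheres migrate and differentiate on laminin. Compound is present from the start of differentiation, with DMSO kept at or below 0.1%. At 72 h, supernatant LDH is quantified fluorometrically, with values fitted in the positive direction.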

Assay [10] in a line: IUF_NPC4_neurite_area_120hr: Leibniz Research Institute for Environmental Medicine (IUF) 120-hour Neuronal Morphology Assay for Neurite Area (NPC4) (AID 2284305; active means hit-call score of the fitted dose curve at least 0.9, where 1 is the maximum). The method in brief: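 Endpoint at 120 h: automated imaging of TUBB3/Hoechst-stained differentiating human neural progenitor spheres, neurite area per neuron from skeletonization. DMSO solvent control, not above 0.1%, set the baseline; medium was half-replaced on day 3.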

As for `C=CCOC(=O)CCC1CCCCC1`, in assay [1], the result was inactive.

`NCCNCCN`: the outcome in assay [1] was inactive.

Consider `Nc1cc([N+](=O)[O-])ccc1O`, for which the result in [1] was inactive.

Take `Cc1cc(C2(c3cc(C)c(O)cc3C)OS(=O)(=O)c3ccccc32)c(C)cc1O`: the outcome in [1] was inactive.

Regarding `CN(C)C(=N)N=C(N)N`, the result in assay [2], in assay [3], in [4], in assay [5], in assay [6] and in assay [7] was inactive. For the same compound, the result in [8] and in [9] was inactive.

As for `OC[C@H]1O[C@H](O[C@]2(CCl)O[C@H](CCl)[C@@H](O)[C@@H]2O)[C@H](O)[C@@H](O)[C@H]1Cl`, in assay [1], the result was inactive.

With `COc1cc(C=O)ccc1OC(=O)C(C)C`, the result in assay [1] was inactive.

Take `CCC(=O)OCc1ccccc1`: the outcome in [1] was inactive.

For the compound `CC(=O)OCCC(C)CC(C)(C)C` (centres undefined), in [1], the result was inactive.

In the case of `CC[Si](OC(C)=O)(OC(C)=O)OC(C)=O`, in [1], the result was inactive.

For `C[C@H]1C[C@@H]2[C@H]([C@@H](O)C[C@@]3(C)[C@H]2CC[C@]3(O)C(=O)CO)[C@@]2(C)C=CC(=O)C=C12`, the result in assay [1] was inactive.

The term AC50 denotes the midpoint of the concentration-response curve, whichever way the signal moves. As to `N#Cc1ccc(CC(=NNC(=O)Nc2ccc(OC(F)(F)F)cc2)c2cccc(C(F)(F)F)c2)cc1`, the compound was called inactive in assay [2], in assay [3], in assay [4], in [5], in assay [6] and in [7]. The compound was classed as inactive in [10] and in [9]. Moreover, the AC50 in assay [8] was 784 nM (active).

Regarding `OC1OC[C@@H](O)[C@H](O)[C@H]1O` (some centres undefined), the result in [1] was inactive.

In the case of `CC(=O)[C@H]1CC[C@H]2[C@@H]3CC=C4C[C@@H](O)CC[C@]4(C)[C@H]3CC[C@]12C`, the outcome in [1] was inactive.

The values above are taken from PubChem BioAssay (EPA / NIEHS).
